Drawing on PubChem BioAssay (EPA / NIEHS), this text covers outcome and AC50 for six compounds.

SMILES strings stand for the structures. The source made the active and inactive calls. Rule for the calls: active = hit-call score of the fitted dose curve at least 0.9, where 1 is the maximum; inactive = score below 0.9.

What all share (settings): mRNA level, 48 h; actives raise or lower the signal
Read-out in experiment [1]: Paternally Expressed 10 (PEG10), PEG10 (gene 23089)
As to the kind of experiment: LTEA_HepaRG_PEG10: Life Technologies and Expression Analysis (LTEA) Assay for Paternally Expressed 10 (PEG10) using HepaRG (AID 2283520). The gist of the method: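 Differentiated HepaRG cells exposed 48 h in serum-free induction medium to eight half-log concentrations topping at 100 uM, 0.5% DMSO, in duplicate. PEG10 mRNA quantified by TaqMan qRT-PCR, normalized to ACTB, GAPDH and POLR2A; bidirectional fit versus DMSO.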

Read-out in experiment [2]: Protein phosphatase 2A (PPP2R4), PTPA (gene 5524)
Description: LTEA_HepaRG_PPP2R4: Life Technologies and Expression Analysis (LTEA) Assay for Protein phosphatase 2A (PPP2R4) using HepaRG (AID 2283522). Summed up:
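Differentiated human HepaRG cells in serum-free induction medium were exposed 48 h to 8 concentrations (top 100 µM, half-log steps, duplicate) in 0.5% DMSO. PPP2R4 mRNA was measured by TaqMan qRT-PCR, normalised to ACTB, GAPDH and POLR2A, and fitted bidirectionally versus DMSO.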

Read-out in experiment [3]: Phosphatase and tensin (PTEN), PTEN (gene 5728)
As to the kind of experiment: LTEA_HepaRG_PTEN: Life Technologies and Expression Analysis (LTEA) Assay for Phosphatase and tensin (PTEN) using HepaRG (AID 2283523). The gist of the method:
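Read-out is PTEN transcript level by multiplexed TaqMan qRT-PCR after 48 h chemical treatment of human HepaRG cultures in serum-free induction medium. Concentrations spanned 100 uM downward in half-log steps, 0.5% DMSO throughout; activity fitted in both directions against vehicle.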

Read-out in experiment [4]: solute carrier (SLC22A1), SLC22A1 (gene 6580)
Description: LTEA_HepaRG_SLC22A1: Life Technologies and Expression Analysis (LTEA) Assay for solute carrier (SLC22A1) using HepaRG (AID 2283524). The gist of the method: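 HepaRG (human liver line), 48 h dosing in serum-free induction medium; 8 conc., half-log down from 100 uM, 0.5% DMSO vehicle, duplicates. Endpoint: SLC22A1 mRNA, qRT-PCR, housekeeping-normalized; gain/loss fit vs DMSO.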

Read-out in experiment [5]: Pyruvate Dehydrogenase Kinase 4 (PDK4), PDK4 (gene 5166)
As to the kind of experiment: LTEA_HepaRG_PDK4: Life Technologies and Expression Analysis (LTEA) Assay for Pyruvate Dehydrogenase Kinase 4 (PDK4) using HepaRG (AID 2283525). The gist of the method:
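In this multiplexed human HepaRG expression assay, cells are treated 48 h with test chemicals across an eight-point range starting at 100 uM. PDK4 mRNA changes, normalized to ACTB/GAPDH/POLR2A, are fitted in both directions relative to vehicle.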

Read-out in experiment [6]: NAD(P)H dehydrogenase [quinone] 1 (NQO1), NQO1 (gene 1728)
As to the kind of experiment: LTEA_HepaRG_NQO1: Life Technologies and Expression Analysis (LTEA) Assay for NAD(P)H dehydrogenase [quinone] 1 (NQO1) using HepaRG (AID 2283526). Summed up:
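Differentiated human HepaRG cells in serum-free induction medium, dosed in duplicate for 48 h at 8 half-log concentrations up to 100 uM in 0.5% DMSO. NQO1 mRNA by qRT-PCR normalized to ACTB, GAPDH, POLR2A; bidirectional fit versus DMSO baseline.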

Read-out in experiment [7]: succinate dehydrogenase complex iron sulfur subunit B (SDHB), SDHB (gene 6390)
As to the kind of experiment: LTEA_HepaRG_SDHB: Life Technologies and Expression Analysis (LTEA) Assay for succinate dehydrogenase complex iron sulfur subunit B (SDHB) using HepaRG (AID 2283528). The gist of the method: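 A human HepaRG culture in serum-free induction medium received test chemicals for 48 h over an eight-point range capped at 100 uM. SDHB expression change was quantified by qRT-PCR.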

Read-out in experiment [8]: Signal transducer and activator of transcription 3 (Homo sapiens) (UniProt P40763)
As to the kind of experiment: LTEA_HepaRG_STAT3: Life Technologies and Expression Analysis (LTEA) Assay for Signal transducer and activator of transcription (STAT3) using HepaRG (AID 2283529). The gist of the method: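 Read-out is STAT3 mRNA level by qRT-PCR, normalized to three housekeeping genes, in human HepaRG liver cells treated for 48 h. Concentrations ran from 100 uM downward in half-log steps; curves were fitted for gain or loss relative to 0.5% DMSO.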

Read-out in experiment [9]: solute carrier (SLCO1B1), SLCO1B1 (gene 10599)
Description: LTEA_HepaRG_SLCO1B1: Life Technologies and Expression Analysis (LTEA) Assay for solute carrier (SLCO1B1) using HepaRG (AID 2283530). Summed up: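 Human HepaRG cultures treated for 48 h with an eight-concentration half-log series topping at 100 uM; SLCO1B1 measured by qRT-PCR and fitted bidirectionally relative to DMSO.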

Read-out in experiment [10]: sulfotransferase 2A1 (SULT2A1), SULT2A1 (gene 6822)
As to the kind of experiment: LTEA_HepaRG_SULT2A1: Life Technologies and Expression Analysis (LTEA) Assay for sulfotransferase 2A1 (SULT2A1) using HepaRG (AID 2283531). The gist of the method:
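Gene-expression endpoint in a human liver cell line: SULT2A1 mRNA change after 48 h chemical treatment, curves fitted in both directions relative to 0.5% DMSO vehicle. Concentrations spanned eight half-log steps from 100 uM.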

Read-out in experiment [11]: Transforming Growth Factor (TGFA), TGFA (gene 7039)
Description: LTEA_HepaRG_TGFA: Life Technologies and Expression Analysis (LTEA) Assay for Transforming Growth Factor (TGFA) using HepaRG (AID 2283532). The gist of the method: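 HepaRG (human liver line), 48 h exposure, 8 conc. half-log down from 100 uM, 0.5% DMSO vehicle, duplicates; serum-free induction medium. TGFA mRNA by TaqMan qRT-PCR, ACTB/GAPDH/POLR2A normalization; gain/loss fit vs DMSO.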

Read-out in experiment [12]: Transforming Growth Factor (TGFB1), TGFB1 (gene 7040)
Description: LTEA_HepaRG_TGFB1: Life Technologies and Expression Analysis (LTEA) Assay for Transforming Growth Factor (TGFB1) Transporter using HepaRG (AID 2283533). The gist of the method:
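Eight-point concentration-response (max 100 uM, half-log) in HepaRG under serum-free induction conditions, 48 h. TGFB1 mRNA by qRT-PCR, housekeeping-normalized.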

Read-out in another experiment: TIMP1, TIMP1 (gene 7076)
Description: LTEA_HepaRG_TIMP1: Life Technologies and Expression Analysis (LTEA) Assay for TIMP1 using HepaRG (AID 2283534).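 Note: TaqMan qRT-PCR signal normalized to ACTB GAPDH and POLR2A housekeeping genes.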 Summed up: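 TIMP1 induction or repression in HepaRG cells after 48 h chemical exposure (eight concentrations, highest 100 uM), assessed by normalized qRT-PCR with bidirectional fitting to DMSO controls.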

Read-out in experiment [13]: Tumor necrosis factor receptor 1 (TNFRSF1A), TNFRSF1A (gene 7132)
Description: LTEA_HepaRG_TNFRSF1A: Life Technologies and Expression Analysis (LTEA) Assay for Tumor necrosis factor receptor 1 (TNFRSF1A) using HepaRG (AID 2283535). The gist of the method:
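Assay uses 48 h chemical treatment of differentiated HepaRG monolayers, tested in duplicate at eight concentrations from 100 uM downward in 0.5% DMSO. mRNA is normalized to ACTB, GAPDH and POLR2A, with induction or suppression fitted relative to vehicle.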

Read-out in experiment [14]: Thyroid Hormone Responsive (THRSP), THRSP (gene 7069)
As to the kind of experiment: LTEA_HepaRG_THRSP: Life Technologies and Expression Analysis (LTEA) Assay for Thyroid Hormone Responsive (THRSP) using HepaRG (AID 2283536). Summed up:
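mRNA induction or loss relative to 0.5% DMSO vehicle was fitted bidirectionally across an eight-point curve whose highest exposure was 100 uM. Human HepaRG liver cells received chemicals in duplicate over 48 h before RNA extraction.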

Read-out in experiment [15]: Cellular tumor antigen p53 (Homo sapiens) (UniProt P04637)
As to the kind of experiment: LTEA_HepaRG_TP53: Life Technologies and Expression Analysis (LTEA) Assay for Tumor Protein P53 (TP53) using HepaRG (AID 2283537). Summed up:
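Gain or loss of TP53 mRNA signal is scored relative to 0.5% DMSO after 48 h chemical treatment of HepaRG liver cells, tested in duplicate at eight half-log concentrations up to 100 uM.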

Read-out in experiment [16]: UDP glucuronosyltransferase (UGT1A1), UGT1A1 (gene 54658)
As to the kind of experiment: LTEA_HepaRG_UGT1A1: Life Technologies and Expression Analysis (LTEA) Assay for UDP glucuronosyltransferase (UGT1A1) using HepaRG (AID 2283538). The gist of the method: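 HepaRG cells, 0.5% DMSO vehicle, 48 h exposure in serum-free induction medium to 8-point half-log series topping at 100 uM, in duplicate. UGT1A1 mRNA by Fluidigm qRT-PCR, normalized to ACTB/GAPDH/POLR2A; bidirectional fit versus DMSO.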

Read-out in experiment [17]: Nuclear factor erythroid 2-related factor 2 (Homo sapiens) (UniProt Q16236)
Description: LTEA_HepaRG_NFE2L2: Life Technologies and Expression Analysis (LTEA) Assay for Nuclear factor erythroid 2-related factor 2 (NFE2L2) Transcription Factor using HepaRG (AID 2283527).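 Note: TaqMan qRT-PCR transcript level normalised to ACTB GAPDH and POLR2A housekeeping genes.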 The gist of the method:
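Transcript level of NFE2L2 is the read-out, measured by microfluidic TaqMan qRT-PCR and normalized to three housekeeping genes. Human HepaRG cultures received test chemical for 48 h at up to 100 uM in half-log steps. Gain or loss of signal is fitted relative to 0.5% DMSO.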

Read-out in experiment [18]: Nuclear factor NF-kappa-B p105 subunit (Homo sapiens) (UniProt P19838)
As to the kind of experiment: LTEA_HepaRG_NFKB1: Life Technologies and Expression Analysis (LTEA) Assay for Nuclear Factor Kappa B Subunit 1 (NFKB1) using HepaRG (AID 2283521).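 Note: TaqMan qRT-PCR transcript normalised to ACTB GAPDH and POLR2A housekeeping genes.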 Summed up: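 Human HepaRG cells receive eight half-log concentrations, highest 100 uM, for 48 h. NFKB1 expression is then quantified by qRT-PCR and analysed for up- or down-regulation relative to 0.5% DMSO vehicle.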

Chain of Cellular tumor antigen p53 (Homo sapiens) (P04637 whole entry, looked up): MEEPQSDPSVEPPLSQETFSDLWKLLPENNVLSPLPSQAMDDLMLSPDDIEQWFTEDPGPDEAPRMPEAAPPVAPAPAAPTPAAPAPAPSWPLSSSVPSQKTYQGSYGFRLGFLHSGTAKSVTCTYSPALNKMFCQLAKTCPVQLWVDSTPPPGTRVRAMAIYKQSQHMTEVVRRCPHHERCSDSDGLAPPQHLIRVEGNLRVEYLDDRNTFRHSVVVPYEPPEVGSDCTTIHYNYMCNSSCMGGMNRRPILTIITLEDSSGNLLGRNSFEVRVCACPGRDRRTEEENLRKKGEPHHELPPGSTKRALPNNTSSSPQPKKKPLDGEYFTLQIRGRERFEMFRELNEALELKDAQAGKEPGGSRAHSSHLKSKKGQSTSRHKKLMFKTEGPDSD
Chain of Signal transducer and activator of transcription 3 (Homo sapiens) (P40763 whole entry, looked up): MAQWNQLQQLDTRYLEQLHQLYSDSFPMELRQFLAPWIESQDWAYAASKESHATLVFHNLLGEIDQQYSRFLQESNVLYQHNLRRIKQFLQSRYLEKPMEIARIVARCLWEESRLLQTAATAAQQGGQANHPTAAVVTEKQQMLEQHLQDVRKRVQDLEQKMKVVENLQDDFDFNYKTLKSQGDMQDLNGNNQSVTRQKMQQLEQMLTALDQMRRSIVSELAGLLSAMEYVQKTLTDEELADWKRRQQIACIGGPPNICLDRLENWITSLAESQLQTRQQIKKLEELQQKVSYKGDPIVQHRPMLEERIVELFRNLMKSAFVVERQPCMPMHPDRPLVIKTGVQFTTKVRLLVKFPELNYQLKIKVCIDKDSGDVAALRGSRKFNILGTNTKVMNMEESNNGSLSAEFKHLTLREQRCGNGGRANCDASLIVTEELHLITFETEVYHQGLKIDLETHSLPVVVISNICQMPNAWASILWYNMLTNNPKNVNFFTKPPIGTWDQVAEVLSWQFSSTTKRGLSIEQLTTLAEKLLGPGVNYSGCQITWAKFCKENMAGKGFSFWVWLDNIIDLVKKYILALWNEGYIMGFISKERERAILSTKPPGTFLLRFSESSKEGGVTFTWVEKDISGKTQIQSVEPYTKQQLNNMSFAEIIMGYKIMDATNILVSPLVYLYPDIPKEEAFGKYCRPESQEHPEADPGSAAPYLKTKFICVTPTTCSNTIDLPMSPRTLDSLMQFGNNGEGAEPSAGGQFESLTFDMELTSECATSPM
Chain of Nuclear factor NF-kappa-B p105 subunit (Homo sapiens) (P19838 whole entry, looked up): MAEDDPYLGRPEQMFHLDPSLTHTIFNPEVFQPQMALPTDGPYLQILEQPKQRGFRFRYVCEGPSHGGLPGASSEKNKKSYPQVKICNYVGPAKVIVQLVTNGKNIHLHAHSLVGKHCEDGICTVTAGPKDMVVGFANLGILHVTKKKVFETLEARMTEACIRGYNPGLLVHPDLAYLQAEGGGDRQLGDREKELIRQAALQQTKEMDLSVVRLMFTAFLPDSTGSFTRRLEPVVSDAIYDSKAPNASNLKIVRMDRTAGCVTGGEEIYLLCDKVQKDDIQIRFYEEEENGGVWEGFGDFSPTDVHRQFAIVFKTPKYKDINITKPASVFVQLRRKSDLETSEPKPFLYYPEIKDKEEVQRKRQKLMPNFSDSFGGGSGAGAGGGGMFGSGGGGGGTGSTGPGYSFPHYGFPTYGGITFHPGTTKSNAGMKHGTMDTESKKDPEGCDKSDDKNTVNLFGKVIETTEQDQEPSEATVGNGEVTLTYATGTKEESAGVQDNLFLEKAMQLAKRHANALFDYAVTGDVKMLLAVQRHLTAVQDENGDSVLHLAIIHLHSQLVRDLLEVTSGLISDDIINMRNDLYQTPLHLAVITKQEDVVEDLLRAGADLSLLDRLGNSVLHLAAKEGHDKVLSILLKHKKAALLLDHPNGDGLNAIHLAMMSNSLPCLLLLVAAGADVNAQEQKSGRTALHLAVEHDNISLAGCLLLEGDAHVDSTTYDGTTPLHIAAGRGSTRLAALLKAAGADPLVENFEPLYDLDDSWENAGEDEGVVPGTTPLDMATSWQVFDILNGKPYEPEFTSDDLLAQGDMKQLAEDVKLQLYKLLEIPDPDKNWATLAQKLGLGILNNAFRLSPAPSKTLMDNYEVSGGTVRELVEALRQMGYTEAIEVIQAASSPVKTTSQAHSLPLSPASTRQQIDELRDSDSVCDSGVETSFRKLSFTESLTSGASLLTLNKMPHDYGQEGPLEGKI
Chain of Nuclear factor erythroid 2-related factor 2 (Homo sapiens) (Q16236 whole entry, looked up): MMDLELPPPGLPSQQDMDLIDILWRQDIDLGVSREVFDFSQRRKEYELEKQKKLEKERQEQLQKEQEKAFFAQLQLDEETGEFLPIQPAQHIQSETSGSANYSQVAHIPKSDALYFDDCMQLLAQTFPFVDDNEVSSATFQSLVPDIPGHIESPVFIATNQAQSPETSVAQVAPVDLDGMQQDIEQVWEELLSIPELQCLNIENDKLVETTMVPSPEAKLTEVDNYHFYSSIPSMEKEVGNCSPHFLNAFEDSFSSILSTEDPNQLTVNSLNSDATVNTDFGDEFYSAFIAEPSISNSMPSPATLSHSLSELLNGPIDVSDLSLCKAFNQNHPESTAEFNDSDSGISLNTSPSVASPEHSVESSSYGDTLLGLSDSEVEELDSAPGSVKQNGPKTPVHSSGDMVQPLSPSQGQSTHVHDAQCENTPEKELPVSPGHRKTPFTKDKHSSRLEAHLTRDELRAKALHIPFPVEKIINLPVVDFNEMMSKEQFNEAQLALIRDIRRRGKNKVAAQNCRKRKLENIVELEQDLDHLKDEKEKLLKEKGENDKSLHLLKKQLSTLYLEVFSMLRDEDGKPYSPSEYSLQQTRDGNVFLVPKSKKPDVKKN

Take `CCCOC(=O)NCCCN(C)C`: the call in experiment [1], in experiment [2], in experiment [3], in experiment [4], in experiment [5] and in experiment [6] was inactive. In addition, the result in experiment [7], in experiment [8], in experiment [9], in [10], in experiment [11] and in experiment [12] was inactive. Also, the outcome is “inactive” with TIMP1, TIMP1 (gene 7076); “inactive” in experiment [13]; “inactive” in experiment [14]; “inactive” in experiment [15]; “inactive” in experiment [16].
Consider `CCCN(CCC)C(=O)SCC`, for which the compound was called inactive in [1], in experiment [2], in [3], in experiment [4], in experiment [5] and in experiment [6]. For the same compound, the outcome in [17], in experiment [7], in [8], in experiment [9], in [10] and in experiment [11] was inactive. In addition, the outcome was “inactive” in experiment [12]; “inactive” in the experiment with TIMP1, TIMP1 (gene 7076); “inactive” in experiment [13]; “inactive” in [14]; “inactive” in [15]; “inactive” in experiment [16].
On to `COc1c(Cl)ccc(Cl)c1C(=O)O`, for which the call in [1], in experiment [2], in experiment [3], in experiment [5], in experiment [6] and in experiment [17] was inactive. Besides, the compound was classed as inactive in [7], in experiment [8], in experiment [9], in [10], in [11] and in [12]. In addition, the outcome was “inactive” in the experiment with TIMP1, TIMP1 (gene 7076); “inactive” in [13]; “inactive” in experiment [14]; “inactive” in [16].
As a reminder, the AC50 is the concentration at which the activity in the assay is half-maximal. For `COC(=O)CSc1cc(N=c2sc(=O)n3n2CCCC3)c(F)cc1Cl`, the compound was called inactive in [1], in experiment [2], in [3], in experiment [5], in [6] and in experiment [7]. The outcome in [8] is “inactive”; in [9], “inactive”; in experiment [10], “inactive”; in experiment [11], “inactive”; in experiment [12], “inactive”; with TIMP1, TIMP1 (gene 7076), “inactive”. The result in [13], in experiment [14] and in [15] was inactive. Moreover, the half-maximal activity concentration (AC50) in [16] is 41.4 µM (active).
As for `COC(=O)c1ccccc1C(=O)O`, the compound was classed as inactive in experiment [1], in experiment [18], in experiment [2], in experiment [3], in experiment [5] and in experiment [6]. The result in experiment [7], in experiment [8], in [9], in [10], in [11] and in experiment [12] was inactive. Moreover, the outcome was “inactive” in the experiment with TIMP1, TIMP1 (gene 7076); “inactive” in experiment [13]; “inactive” in experiment [14]; “inactive” in experiment [15]; “inactive” in [16].
Turning to `C#C[C@]1(O)CC[C@H]2[C@@H]3CCC4=CC(=O)CC[C@@H]4[C@H]3CC[C@@]21CC`, the AC50 in experiment [1] is 2.38 µM (active); in experiment [5] it was 0.442 µM (active); in experiment [9] it was 0.0325 µM (active); in experiment [14], 0.0275 µM (active); in experiment [16], 0.291 µM (active). Further, the outcome in [18], in experiment [2], in [3], in [6], in experiment [7] and in [8] was inactive. In addition, the outcome in [10], in experiment [11], in [12], in experiment [13] and in experiment [15] was inactive.
